Measured values: PubChem BioAssay AID540356 (Broad Institute, 2011)
The campaign covered roughly 2,500 compounds. About 360 (14%) were called active.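 The calls were made as follows: active = signal-lowering compounds whose fitted half-maximal concentration AC50 is no higher than ten times their top tested concentration; inconclusive = flat curve with 30 to 70% inhibition, or poor fit; inactive = flat within 30%, signal increase, or AC50 above limit.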 These entries were drawn from the full list.

Test: non-specific inhibitors of H2O2 luminol chemiluminescence – biochemical, luminescence, no ALR or DTT, cherry-pick, artefact control for ALR inhibitor project, dose response (AID 540356);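 as to activity change, negative = inhibition: 0% = median of neutral control wells and -100% = median of quercitin 100 µM wells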
Conditions: HRP/H2O2 luminol luminescence counterscreen; series mostly up to 10 µM; activity change, negative = inhibition: at the top concentration

| Compound | activity change, negative = inhibition | AC50 |
| --- | --- | --- |
| O=c1[nH]c(/C=C\c2cccc(F)c2)nc(O)c1[N+](=O)[O-] | -1.32% (inactive) |  |
| Cc1ccc(-c2n[nH]c(=S)n2/N=C/c2c(C)[nH]n(-c3ccccc3)c2=O)cc1 | -10.5% (inactive) |  |
| Nc1ccc2nc[nH]c2c1 | -6.66% (inactive) |  |
| c1csc(-c2nc3ccccn3c2NC2CCCCC2)c1 | -1.18% (inactive) |  |
| N#Cc1ccc(CSc2nnc(NC(=O)c3ccc(=O)[nH]c3)s2)cc1 | -1.28% (inactive) |  |
| c1ccc(-c2nnc(CN3CCN(c4ccccc4)CC3)o2)cc1 | 1.45% (inactive) |  |
| COc1ccc(NC2c3ccccc3C(=O)N2c2cccnc2)cc1Cl (stereo unspecified) | -3.2% (inactive) |  |
| Cc1[nH]c2ccccc2c1/C=N/NC(=O)Cc1cccs1 | 0.71% (inactive) |  |
| Cc1nc(C)c(CC(=O)N/N=C/c2ccc(O)cc2)c(=O)[nH]1 | -2.84% (inactive) |  |
| CC1C(=O)NN=C1C(=O)N/N=C\c1ccc(O)cc1O (stereo unspecified) |  | 8.82 µM (active) |
| O=C(CCc1ccccc1)N1CCN(c2ccc(F)cc2)CC1 | -3.68% (inactive) |  |
| O=C1CCCN1CCCNc1ncnc2c1[nH]c1ccc(Cl)cc12 | -0.822% (inactive) |  |
| C/C(=N\NC(=O)c1ccncc1)c1ccc(N(C)C)cc1 | -1.54% (inactive) |  |
| Nc1cccc(/C=C/c2ccncc2)c1 | -4.25% (inactive) |  |
| Nc1[nH]c(N=NC(=O)c2ccc(F)cc2)c2ccccc12 |  | > 10 µM (inactive) |
| COc1ccc(-c2csc(Nc3ccc(S(=O)(=O)Nc4cc(C)on4)cc3)n2)cc1 | -8.72% (inactive) |  |
| Nc1ccc2sc(N)nc2c1 | 0.855% (inactive) |  |
| Nc1nc(-c2ccc3ccccc3c2)cs1 | 0.746% (inactive) |  |
| CCn1c(/C=C/c2ccc(O)cc2)nc2ccccc2c1=O | -1.78% (inactive) |  |
| S=c1nccc(-c2cccs2)[nH]1 |  | 3.95 µM (active) |
| COc1ccc(S(=O)(=O)N/N=C(/C)c2ccncc2)c(OC)c1 | -4.06% (inactive) |  |
| Clc1ccc(/C=C/c2ncc3ccccn23)cc1 | -2.76% (inactive) |  |
| COc1ccc(Cc2nc3ccccc3n2CC(=O)N/N=C/c2ccc(O)cc2)cc1OC | -5.93% (inactive) |  |
| COc1cccc(/C=N/NC(=O)CC2C(=O)NN=C2C)c1O (stereo unspecified) | -6.48% (inactive) |  |
| COc1cc(/C=C2\SC(=Nc3ccccc3OC)NC2=O)ccc1O | -10.1% (inactive) |  |
| Clc1c(CSc2nc3ccccc3o2)nc2ccccn12 | -2.53% (inactive) |  |

| Compound | activity change, negative = inhibition | AC50 |
| --- | --- | --- |
| CN(C)c1ccc(CN(C(=O)c2ccccc2Br)C2CCS(=O)(=O)C2)cc1 (stereo unspecified) | -3.29% (inactive) |  |
| CN(C)c1ccc(NC(=O)CN2CCN(S(=O)(=O)c3cc(Cl)ccc3Cl)CC2)cc1 | -1.2% (inactive) |  |
| CC1CCC2C(C1)Nc1c(C(=O)O)cccc1C2(C)C (stereo unspecified) | -7.59% (inactive) |  |
| COC(=O)c1sccc1NC(=O)c1cc(C)on1 | 2.59% (inactive) |  |
| CSc1nc(O)c(Nc2cccc(Cl)c2)c(=O)[nH]1 | -7.18% (inactive) |  |
| O=C(NNc1c2ccccc2nc2ccccc12)c1ccccc1O | -2.21% (inactive) |  |
| Cc1cccc(C2CN(C)CCc3c2cc(O)c(O)c3Cl)c1 (stereo unspecified) |  | 8.78 µM (active) |
| Cc1ccc(C(=O)NCCSc2snnc2C)cc1 | 7.72% (inactive) |  |
| CC(C)c1ccc(S(=O)(=O)Nc2ccc(O)c(Sc3ncn[nH]3)c2)cc1 |  | 9.35 µM (active) |
| Fc1ccc(-c2ccnc(=S)[nH]2)cc1 |  | 2.78 µM (active) |
| Cc1cccc(C(=O)Nc2ccc(O)cc2)c1 | -13.4% (inactive) |  |
| O=C(NNc1nc2cc3c(cc2s1)OCO3)c1ccccc1 | -0.28% (inactive) |  |
| COc1cc(OC)cc(-c2cn[nH]c2N)c1 | 0.221% (inactive) |  |
| CC(C)c1ccc(NC2CCCN(C(=O)c3cc(C(C)C)nc(N)n3)C2)cc1 (stereo unspecified) | -1.39% (inactive) |  |
| Cc1cc(C)nc(Sc2c(C)nn(-c3ccccc3)c2C)n1 | -0.742% (inactive) |  |
| Nc1ccc(-c2nc3cc(N)ccc3o2)cc1 | -2.98% (inactive) |  |
| CC(C)C1C(C#N)=C(N)Oc2n[nH]c(-c3cccs3)c21 (stereo unspecified) | -0.778% (inactive) |  |
| CC1CC/C(=N/Nc2ccccc2)C(=O)N1 (stereo unspecified) | 0.626% (inactive) |  |
| O=C(NNc1c2ccccc2nc2ccccc12)c1ccc(O)cc1O | -6.84% (inactive) |  |
| O=c1oc2ccccc2cc1-c1ccc(O)cc1 | -10.8% (inactive) |  |
| O=C(NNc1cc(Br)c(O)c(Br)c1)c1ccccc1 | -1.51% (inactive) |  |
| Cc1ccc(CS(=O)Cc2ccc(C(=O)N3CCN(c4ccccc4)CC3)o2)cc1 (stereo unspecified) | 0.836% (inactive) |  |
| COc1cc(/C=C/c2ccc(O)cc2)cc(OC)c1 | -7.17% (inactive) |  |
| O=C(NCC(c1ccco1)N1CCc2ccccc21)c1ccccc1F (stereo unspecified) | 0.891% (inactive) |  |
| O=C(NNc1nc2ccccc2s1)c1ccccc1F |  | 5.35 µM (active) |
| O=c1cc(-c2cccc([N+](=O)[O-])c2)[nH][nH]1 | -18% (inactive) |  |

| Compound | activity change, negative = inhibition | AC50 |
| --- | --- | --- |
| Nn1c(Nc2ccccc2)nc2sc3c(c2c1=O)CCCC3 | -4.23% (inactive) |  |
| COc1ccccc1N1CCN(C2CCCN(C(=O)CCc3c(C)noc3C)C2)CC1 (stereo unspecified) | -1.06% (inactive) |  |
| Cc1cccc(-n2c(-c3ccoc3C)n[nH]c2=S)c1 | -11.9% (inactive) |  |
| Cc1cccc(Oc2ccc3c(c2)cc(C(=O)O)n3C)c1 | -1.07% (inactive) |  |
| CC(C)Cc1nc2ccc(N)cc2[nH]1 | -7.18% (inactive) |  |
| CC(=O)Oc1ccc(-c2cccc(C(=O)N(C)c3ccc(O)cc3)c2)cc1 | -3.13% (inactive) |  |
| COc1ccc2nc(-c3ccc(N)cc3)[nH]c2c1 | -3.19% (inactive) |  |
| O=C(N/N=C/c1cccc(O)c1)N/N=C/c1cccc(O)c1 | -15% (inactive) |  |
| Cc1cc(S(=O)(=O)N2CCN(c3ccccc3O)CC2)c(C)s1 | -1.49% (inactive) |  |
| COc1ccccc1N1CCN(S(=O)(=O)c2cccc(F)c2)CC1 | -2.52% (inactive) |  |
| Cc1ccc2c(C)c(C(=O)Nc3ccc(S(=O)(=O)Nc4onc(C)c4C)cc3)oc2c1 | -6.98% (inactive) |  |
| Nc1ccc(N2CCN(C(=O)c3ccco3)CC2)cc1 | -15% (inactive) |  |
| COc1ccc(C(=O)N2CCN=C2SCc2cccnc2)c(OC)c1 | -0.521% (inactive) |  |
| Nc1ncc(Br)cc1S(=O)(=O)NCCC(=O)N1CCN(c2ccccc2)CC1 | 0.555% (inactive) |  |
| COc1ccc(C(=O)N2CCCC(Nc3ccc(C)c(C)c3)C2)cc1 (stereo unspecified) | -3.42% (inactive) |  |
| O=C(O)c1ccc(CSc2nc3ccc(NC(=O)c4ccccc4C(=O)O)cc3s2)cc1 | -0.1% (inactive) |  |
| CCN(CCNS(=O)(=O)c1ccc2[nH]c(=O)sc2c1)c1ccccc1 | -0.959% (inactive) |  |
| c1ccc(NNC2=NCCCCC2)cc1 |  | 6.06 µM (active) |
| O=[N+]([O-])c1ccc(-c2cn(-c3ccccc3F)c(=S)[nH]2)cc1 | -1.24% (inactive) |  |
| CC(=O)Nc1ccc(N2C(=O)CSC2c2ccccc2)cc1 (stereo unspecified) | 3.31% (inactive) |  |
| COc1cc(/C=N/NC(=O)Cn2cnc3c2c(=O)n(C)c(=O)n3C)ccc1O | -4.29% (inactive) |  |
| O=C(NCCN1CCCc2ccccc21)C1CCC(=O)N(CCc2ccccc2)C1 (stereo unspecified) | 0.511% (inactive) |  |
| CC(=O)N1CCN(C(=S)c2ccc(N(C)C)cc2)CC1 | -6.25% (inactive) |  |
| CC(NC(=O)c1ccccc1)C(=O)N/N=C/c1ccc(O)cc1 (stereo unspecified) | -7.56% (inactive) |  |
